KCNQ2 inh: inhibitors of rat KCNQ2 potassium channel. O88943. CHO-K1 KCNQ2, FluxOR thallium flux, 20 min; stronger effect = lower value. B-score at 10 µM. 310,000 compounds, 1.1% hits. AID 2156;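 active = fluorescence ratio B-score at most minus 3 library SDs, with starting brightness B-score within 2 library SDs, cut at about -5.5 in these data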
KCNQ2 pot: KCNQ2 (rat) channel potentiation. O88943. CHO-K1 KCNQ2, FluxOR thallium flux fluorescence; stronger effect = higher value. B-score at 10 µM. 310,000 compounds, 0.54% hits. AID 2239;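 active = fluorescence ratio B-score at least 3 SD of library B-scores, with initial fluorescence B-score within 3 of them, cut at about 5.3 in these data; same plate scores as AID 2156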;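 also: B-score of peak minus minimum over baseline fluorescence ratio after K+ and Tl+ stimulus; positive B-score means potentiation of KCNQ2 with more thallium influx and brighter signal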
Kir21 conf inh: confirmation of mouse Kir2.1 potassium channel inhibitors. Tl flux remaining, % of negative control (stronger effect = lower value), % at 10 µM. 2,300 compounds, 41% hits. shares compounds with KCNQ2 pot. Kir2.1-expressing cells, FluxOR thallium flux fluorescence; stronger effect = lower value;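 active = Primary-screen hit whose thallium flux fell at least 3 control SD below untreated wells in both duplicates, with normal baseline fluorescence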;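 also: 0% = blank wells without stimulus and 100% = stimulated no-compound controls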
Target sequence (P35561 whole entry, looked up): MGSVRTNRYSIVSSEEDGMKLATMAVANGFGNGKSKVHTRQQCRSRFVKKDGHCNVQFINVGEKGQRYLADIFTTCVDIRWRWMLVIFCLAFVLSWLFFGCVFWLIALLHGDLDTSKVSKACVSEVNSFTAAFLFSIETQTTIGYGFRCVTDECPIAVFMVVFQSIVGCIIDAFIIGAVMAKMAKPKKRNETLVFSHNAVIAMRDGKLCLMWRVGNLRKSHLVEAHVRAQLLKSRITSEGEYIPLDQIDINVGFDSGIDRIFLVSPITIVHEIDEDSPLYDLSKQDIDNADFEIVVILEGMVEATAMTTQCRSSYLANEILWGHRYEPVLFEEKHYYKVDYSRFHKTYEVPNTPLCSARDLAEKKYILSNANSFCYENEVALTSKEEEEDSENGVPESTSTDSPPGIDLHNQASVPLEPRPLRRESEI
HEK293 Tl flux: parental HEK293 activity in Kir2.1 inhibitor counter-screen; shares compounds with KCNQ2 pot; parental HEK293 cells, FluxOR thallium flux fluorescence; 0% = unstimulated blank wells; FluxOR signal as % of negative control (100 = no effect), % at 10 µM; 2,300 compounds, 19% hits; AID 2105;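 active = dye signal at least 3 control SD above or below untreated wells in both duplicates, raw fluorescence within 3, either direction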;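 also: percent is based on the flux ratio of peak minus minimum fluorescence over baseline F0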
CHO-K1 Tl ctr: counter-screen for KCNQ2 potentiators: effect in parental CHO-K1 cells; 1,200 compounds, 43% hits; shares compounds with KCNQ2 pot; FluxOR thallium flux fluorescence; zero = vehicle mean+3SD, 100% = vehicle-minus-blank window; activity increase over 3SD of controls, % at 10 µM;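 active = signal rise of at least 3 SD above the untreated control mean, in both duplicate wells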;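 also: counter screen of KCNQ2 potentiator hits so any rise reflects channel-independent effects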
KCNQ1 sel pot: human KCNQ1 counter-target activity of KCNQ2 potentiators; shares compounds with KCNQ2 pot; CHO KCNQ1 stable, FluxOR thallium flux fluorescence; beyond 3SD, as % of vehicle-control signal; activation over 3SD threshold, % at 10 µM; 1,200 compounds, 28% hits;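 active = fluorescence ratio rise of at least 3 SD of vehicle wells above their mean, in both replicate wells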;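 also: 0% = vehicle mean plus 3 SD and 100% = vehicle minus unstimulated blank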
KCNQ2 pot conf: confirmation of rat KCNQ2 potassium channel potentiators; shares compounds with KCNQ2 pot; CHO-KCNQ2 cells, FluxOR thallium flux fluorescence; potentiation, less the hit threshold, % at 10 µM; 1,200 compounds, 68% hits; AID 2287;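 active = fluorescence ratio rising 3 SD or more over the vehicle control mean in both replicates, plus primary screen hit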;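 also: peak minus minimum thallium fluorescence divided by baseline after K/Tl stimulus; 0% = vehicle mean plus 3 SD and 100% = vehicle minus unstimulated blank difference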
Kir21 spec: mouse Kir2.1 off-target activity of KCNQ2 potentiators; AID 2345; activity over 3SD threshold, % at 10 µM; HEK293 Kir2.1, FluxOR thallium flux fluorescence; shares compounds with KCNQ2 pot; 1,200 compounds, 2% hits;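 active = fluorescence ratio rise of at least 3 SD above the vehicle-control mean, seen in both replicates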;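 also: 0% = vehicle mean plus 3 SD and 100% = vehicle minus no-stimulus blank window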
KCNQ2 W236L MoA: KCNQ2 potentiators acting on retigabine-insensitive rat KCNQ2 W236L mutant; shares compounds with KCNQ2 pot; CHO KCNQ2-W236L, automated patch clamp current; current increase over 3SD of negative controls (%), stronger effect = higher value, % at 25 µM; 940 compounds, 10% hits;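 active = current increase at least 3 SD of the untreated controls above them in both duplicate recordings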
* marks the source's active call; other numbers are inactive results. Compounds with a hit are over-represented: about 1.6% of the library has one in this group of screens.

Results for Cc1cc(=O)[nH]c(Nc2ccccc2C)n1 ?
KCNQ2 inh: inactive; KCNQ2 pot: 1.3

How did CCN(CCCNC(=O)COc1cc(=O)n(C)c2ccccc12)c1cccc(C)c1 do in these assays?
KCNQ2 inh: inactive; Kir21 conf inh: 60%*; HEK293 Tl flux: inactive

What do the screens show for `O=S(=O)(NCc1csc(-c2cccs2)n1)c1cccs1`?
KCNQ2 inh: inactive

How did O=S(=O)(c1cccc2nsnc12)N1CCNCC1 do in these assays?
KCNQ2 inh: inactive; KCNQ2 pot: 1.1

How did COCCN=C1N[C@@H](c2ccc(Br)cc2)C(C(=O)OC)=C(C)N1Cc1ccccc1 do in these assays?
KCNQ2 inh: inactive; Kir21 conf inh: 32%*; HEK293 Tl flux: 74%*

Results for CCc1cccc(CC)c1NC(=O)c1cccc(NC(=O)c2ccccc2)c1 ?
KCNQ2 inh: inactive

How did C=CCn1c(NCc2cc(Cl)ccc2O)nc2ccccc21 do in these assays?
KCNQ2 inh: inactive

What do the screens show for `CC(C)CC(COCc1cccc(C(F)(F)F)c1)N1CCN(C(=O)c2cccc(C(F)(F)F)c2)CCC1=O` (configuration not stated)?
KCNQ2 inh: inactive

Results for COc1ccc(CNC(=O)C(C#N)c2nc3ccccc3nc2N2CCCC2)cc1 (configuration not stated) ?
KCNQ2 inh: inactive

How did CCCC[C@@H]1C[C@H]1[C@@H](NC(=O)c1ccco1)c1ccccc1C(F)(F)F do in these assays?
KCNQ2 inh: inactive

How did CCn1c(=O)n(CC)c2cc(NC(=O)C(C)c3ccccc3)c(Br)cc21 (configuration not stated) do in these assays?
KCNQ2 inh: inactive; KCNQ2 pot: 22*; Kir21 conf inh: inactive; HEK293 Tl flux: inactive; CHO-K1 Tl ctr: -8; KCNQ1 sel pot: -24; KCNQ2 pot conf: 95*; Kir21 spec: -24; KCNQ2 W236L MoA: inactive

What do the screens show for `Cc1ccc([N+](=O)[O-])cc1S(=O)(=O)Nc1ccccn1`?
KCNQ2 inh: inactive; KCNQ2 pot: 1.2

How did CC(C)n1nc(C(=O)Nc2ccccc2N2CCOCC2)c2ccccc2c1=O do in these assays?
KCNQ2 inh: inactive

Results for CCC(C(=O)OC(C)C(=O)Nc1ccc(Cl)cn1)c1ccccc1 (configuration not stated) ?
KCNQ2 inh: inactive; Kir21 conf inh: 58%*; HEK293 Tl flux: 68%*

How did CC(=O)[C@@]1(O)[C@H](C)CC2C3CC=C4CC(OP(=O)(O)O)CC[C@]4(C)C3CC[C@@]21C (some centres not stated) do in these assays?
KCNQ2 inh: inactive; KCNQ2 pot: 0.25

Results for O=C(CSc1ccccc1)NCC1(N2CCCCC2)CCCCC1 ?
KCNQ2 inh: inactive; KCNQ2 pot: 0.01

Results for Cc1ccc(CNC(=O)Nc2ccc(C)cc2)cc1 ?
KCNQ2 inh: inactive; KCNQ2 pot: 2.5

What do the screens show for `O=c1c2ccccc2nc(-c2ccc(Cl)cc2Cl)n1O`?
KCNQ2 inh: inactive; KCNQ2 pot: 0.93

How did CCOC(=O)c1c(-c2ccccc2)oc2ccc(O)c(CN(C)C)c12 do in these assays?
KCNQ2 inh: inactive; KCNQ2 pot: 1.4; Kir21 conf inh: inactive; HEK293 Tl flux: inactive

Screens from PubChem BioAssay.
